# About 22,000 (6.9%) of roughly 320,000 compounds were called active. Another 27% or so got no clear call; they are omitted. This is one part of a sample in which actives are shown more often than they occur. A number with no mark means an inactive call. Calls come from the whole dose curve; as a rule, active = well fitted inhibition curve with a large enough effect; inconclusive = small, poorly fitted or top-dose-only effect, or another doubt; inactive = no such curve, though single readings can be large or run the other way.
# Test: Primary qHTS for delayed death inhibitors of the malarial parasite plastid, 96 hour incubation
# Conditions: P. falciparum luciferase reporter growth; series mostly up to 28.7 µM; activity change, negative = inhibition: at the top concentration
# Source text: The goal of this screen is to discover new antimalarial compounds that act by inhibiting the development of the apicoplast in the malarial parasite Plasmodium falciparum. The biochemical processes that make this organelle essential for erythrocytic stage parasites are not well understood. However, antibiotics such as azithromycin and tetracycline, which target the apicoplast translational machinery, have a potent antimalarial effect.
# We have developed a cell-based assay that measures parasite growth based on the expression of an integrated copy of a firefly luciferase reporter. To detect small molecules that cause this "delayed death" phenotype, erythrocytes infected with the luciferase-expressing parasites were incubated with compounds for either one or two generations, corresponding to 48 and 96 hours, respectively. Compounds that inhibit parasite growth in the second generation, but not the first, should be enriched in antimalarials that target the apicoplast. Growth inhibition is detected by a decrease in luciferase activity.
# Assay Provider: David Fidock and Eric Ekland, Columbia University
# Keywords: NIH Roadmap, MLPCN, MLI, MLSMR, qHTS, NCGC, qHTS, malaria, luciferase, viability
# Four microliters of infected erythrocytes (2% hematocrit, 0.05% parasitemia final concentration) in culture medium were dispensed and the plates incubated for 96 hours at 37 C in 5% CO2. Two microliters of luciferase detection reagent was added and luminescence was detected by a ViewLux (PerkinElmer) reader.
# % is set by controls: 0 for no effect and ±100 for the full control effect; potency is the fitted concentration of half-maximal effect.
Structure (SMILES),"activity change, negative = inhibition [%]",Potency
COc1ccc(S(=O)(=O)N(C)CC(=O)NCCCN2CCOCC2)cc1Cl,28.2,–
N=c1c2c(-c3ccccc3)c(-c3ccccc3)n(Cc3ccccc3)c2ncn1CCCO,–,4.65 µM (active)
CCCCCCn1c(CN2CCCC(C)C2)nc2c1c(=O)n(C)c(=O)n2C (stereo not drawn),-3.53,–
CCCc1cc(=O)n2[nH]c(C)c(-c3ccc(Cl)cc3)c2n1,-3.91,–
CCOC(=O)[C@@H]1[C@H]2COc3ccc(Br)cc3[C@H]2N2C(=O)N(c3ccc(Cl)cc3)C(=O)[C@@]12C,–,11.7 µM (active)
CC(C)c1nccn1S(=O)(=O)c1cc([N+](=O)[O-])ccc1Cl,–,11.7 µM (active)
COc1cc2ccccc2cc1C(=O)Nc1ccc(N2CCOCC2)cc1,73.9,–
O=C(CSc1ccc(-c2ccc(-n3cccn3)cc2)nn1)Nc1ccc([N+](=O)[O-])cc1,155,–
CC(Oc1ccccc1[N+](=O)[O-])C(=O)N/N=C/c1ccoc1 (stereo not drawn),39.7,–
Cc1c(C)c(C)c(S(=O)(=O)N2CCC3(CC2)OCCO3)c(C)c1C,-0.851,–
COc1ccc(CNC(=O)c2cc(=O)c3c(C)cc(C)cc3o2)cc1,9.78,–
O=C(c1ccc(Cl)cc1)c1ccc(OCC(O)CN2CCCCC2)cc1 (stereo not drawn),–,2.33 µM (active)
CC1=C(C(=O)OC2CCCCC2)C(c2ccccc2F)NC(=O)N1 (stereo not drawn),17.6,–
Cc1nc2ccccc2n1CC(=O)N/N=C/c1cccs1,–,2.33 µM (active)
COc1cccc(NC(=O)C2CCCN(c3ncnc4c3nc3n4CCCCC3)C2)c1 (stereo not drawn),–,8.28 µM (active)
Cn1cnnc1SCc1nnc(-c2ccccc2Br)o1,22.1,–
COc1ccc(-c2ocnc2C(=O)Nc2ccc3c(c2)CCC3)cc1,13,–

Structure (SMILES),"activity change, negative = inhibition [%]",Potency
Cc1n[nH]c(=O)c2c(NC(=O)CSc3ccccc3F)oc(C)c12,49.4,–
COc1ccc(-n2ncc3c2CC(C)(C)CC3NC(=O)CCc2c(C)noc2C)cc1 (stereo not drawn),-29.9,–
O=C(N/N=C/c1ccc2c(c1)OCO2)c1ccc(Cn2cc([N+](=O)[O-])cn2)o1,-6.78,–
COc1cc(C(=O)OC2CCOC2=O)c([N+](=O)[O-])cc1OC (stereo not drawn),15,–
Cc1cc(C)c(NC(=O)CN2C(=O)NC(Cc3ccccc3)C2=O)c(C)c1 (stereo not drawn),11,–
CC/C(=N\NC(=O)c1c(C)nc2ccccn12)c1ccc(Cl)cc1,-7.35,–
CN(CC(=O)Nc1ccc(F)c(F)c1F)C(=O)Cn1cnc2c1c(=O)n(C)c(=O)n2C,-15,–
O=C(CCS(=O)(=O)Cc1ccccc1)Nc1ccc2c(c1)OCCO2,–,2.94 µM (active)
CC1CC(C)CN(c2ccc(S(=O)(=O)N3CCOCC3)cc2)C1 (stereo not drawn),0,–
COc1ccc(Cl)cc1NS(=O)(=O)c1cccc(C(=O)NC2CCC(O)CC2)c1 (stereo not drawn),-3.89,–
CC(=O)Nc1ccc(NC(=O)CCN2C(=O)C3CC=CCC3C2=O)cc1 (stereo not drawn),7.9,–
CN=C1S/C(=C\c2c(OC)cc(OC)cc2OC)C(=O)N1C,14.8,–
O=c1[nH]c(=O)n(Cc2ccco2)c2c1C(C(F)(F)F)(C(F)(F)F)N=C(c1ccco1)N2,38,–
COc1ccc(N2CCN(S(=O)(=O)c3cc(Br)cnc3N)CC2)cc1,1.5,–
Cn1ccc(NC(=O)Nc2ccc(Cl)cc2)n1,61.5,–
CCOC(=O)C1CCCN(S(=O)(=O)c2ccc(-n3cnnn3)c(C)c2)C1 (stereo not drawn),4.73,–

# Source: PubChem BioAssay AID504834 (National Center for Advancing Translational Sciences (NCATS), 2011)
